Bioassay records as filed in PubChem.
The list is not random: actives were taken first. Their share in the collection is about 3.2%.
CHT inh: inhibitors of human choline transporter CHT; High affinity choline transporter 1 (Homo sapiens), Q9GZV3; CHT-expressing cells, membrane potential dye, choline response; stronger effect = lower value; B-score at 10 µM; 310,000 compounds, 0.86% hits; AID 488975, 2010;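 active = B-score over 3 SD under the library average, and starting fluorescence ratio not unusually high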;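 also: choline stimulus applied at its EC90 after an EC20 pre-addition; B-score computed on integrated fluorescence ratio after choline addition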
ANO1 block: TMEM16A chloride channel inhibitors, primary screen, cell-based, HTS. normalized B-score (activity score, 25-100; higher = stronger inhibition) at 10 µM. 310,000 compounds, 1.2% hits. HEK293 TMEM16A/YFP iodide influx fluorescence, ionomycin. Anoctamin-1 (Mus musculus), Q8BHY3. AID 588511, 2011;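 active = ratio plate-corrected score three or more library SD toward inhibition, starting fluorescence score within five deviations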;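 also: score derived from kinetic fluorescence span divided by baseline fluorescence per well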
Target sequence (Q8BHY3 whole entry, looked up): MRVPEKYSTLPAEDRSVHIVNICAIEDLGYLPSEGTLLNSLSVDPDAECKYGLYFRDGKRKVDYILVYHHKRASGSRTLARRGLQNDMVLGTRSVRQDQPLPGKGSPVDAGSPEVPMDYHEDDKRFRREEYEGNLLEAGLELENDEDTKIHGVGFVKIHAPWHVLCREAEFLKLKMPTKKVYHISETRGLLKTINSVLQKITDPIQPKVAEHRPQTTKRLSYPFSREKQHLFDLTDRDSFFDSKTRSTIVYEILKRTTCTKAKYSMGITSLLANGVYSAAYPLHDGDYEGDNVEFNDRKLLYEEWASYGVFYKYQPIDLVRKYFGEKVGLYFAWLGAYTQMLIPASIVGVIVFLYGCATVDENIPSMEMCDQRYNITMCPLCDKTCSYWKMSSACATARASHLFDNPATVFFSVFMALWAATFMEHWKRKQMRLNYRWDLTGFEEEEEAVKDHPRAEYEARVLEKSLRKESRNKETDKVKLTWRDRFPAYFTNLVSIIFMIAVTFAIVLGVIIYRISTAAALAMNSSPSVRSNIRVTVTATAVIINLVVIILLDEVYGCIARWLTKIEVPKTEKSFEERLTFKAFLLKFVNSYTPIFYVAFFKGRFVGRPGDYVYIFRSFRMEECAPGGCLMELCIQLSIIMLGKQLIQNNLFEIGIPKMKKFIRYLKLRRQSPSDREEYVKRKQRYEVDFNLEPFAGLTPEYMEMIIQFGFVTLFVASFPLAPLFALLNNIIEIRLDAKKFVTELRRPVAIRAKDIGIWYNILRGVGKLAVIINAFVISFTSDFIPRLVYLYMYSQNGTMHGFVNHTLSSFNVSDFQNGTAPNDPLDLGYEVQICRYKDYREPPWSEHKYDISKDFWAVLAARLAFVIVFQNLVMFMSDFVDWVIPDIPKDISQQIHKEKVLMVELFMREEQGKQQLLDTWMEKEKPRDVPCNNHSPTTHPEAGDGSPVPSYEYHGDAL
CHT PAM: CHT positive allosteric modulators, primary screen, cell-based, membrane potential dye, choline EC20 | CHT-expressing cells; stronger effect = higher value; LV-AA mutant CHT in HEK293 cells | B-score at 10 µM | 310,000 compounds, 0.49% hits;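 active = initial fluorescence not abnormally high and integrated response B-score, plate-corrected, over 3 SD above library mean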
Kir21 inh: inhibitors of mouse Kir2.1 inward-rectifier potassium channel | Inward rectifier potassium channel 2 (Mus musculus), P35561 | HEK293-Kir2.1, FluxOR thallium flux fluorescence; stronger effect = lower value | B-score at 10 µM | 310,000 compounds, 0.85% hits | AID 1672, 2009;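 active = fluorescence ratio B-score at or below minus 3 SD of library scores, with starting-brightness B-score within 2 SD, cut at about -4.2 in these data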;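 also: channel flux triggered by added potassium and thallium sulfate stimulus; B-score of peak minus minimum fluorescence over baseline after thallium stimulus; more negative B-score means stronger Kir2.1 block with less thallium influx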
Rce1 inh: yeast Rce1p protease inhibitors, primary screen, biochemical, fluorescence, cell-free homogeneous; CAAX prenyl protease 2 (Saccharomyces cerevisiae (strain ATCC 204508 / S288c)), Q03530; yeast membranes, quenched prenylated peptide cleavage fluorescence; calls only; 290,000 compounds, 0.27% hits;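 active = fall in fluorescence gain of 50% or more versus controls, with final raw signal at or below 3038400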
ANO1 activ: TMEM16A chloride channel activators or potentiators, primary screen, cell-based, HTS. 340,000 compounds, 0.3% hits. B-score at 10 µM. HEK293 TMEM16A/YFP-H148Q/I152L, iodide quench fluorescence; stronger effect = lower value;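 active = fluorescence-ratio B-score plate-corrected deviation score at least 3 library SD below zero, with starting fluorescence score within 5 deviations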;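 also: channel opened by trigger with iodide after compound preincubation; score built on the fluorescence ratio of max minus min over baseline; more negative score means more quench and so TMEM16A activation or potentiation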
TMEM16A reconf: TMEM16A chloride channel inhibitors, confirmation, cell-based, re-confirmation. shares compounds with ANO1 block. HEK293 TMEM16A/YFP-H148Q, iodide quench fluorescence; ionomycin added to raise cell calcium. inhibition, % at 10 µM. 2,300 compounds, 39% hits. AID 652189, 2013;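 active = mean duplicate percent inhibition, scaled so buffer wells are 0 and the reference blocker 100, over three buffer SD above buffer mean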
TMEM16A Ca cntr: calcium mobilization in TMEM16A/YFP HEK293 cells, confirmation, counter-screen for TMEM16A inhibitor project. shares compounds with ANO1 block. calcium response (% of ionomycin), % at 10 µM. 2,300 compounds, 2% hits. Fluo4 calcium mobilization;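 active = duplicate-averaged calcium signal over 20% of the ionomycin maximum, relative to buffer baseline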;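 also: each well's signal is peak minus trough fluorescence divided by its pre-addition baseline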
YFP-HEK293 quench: iodide YFP quench changes in parental YFP-HEK293, counter-screen for TMEM16A inhibitor project, cell-based; shares compounds with ANO1 block; ionomycin; YFP ratio F(max-min)/F0 at 10 µM; 2,300 tested, under 10 active;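 active = yellow fluorescent protein signal ratio exceeding the buffer control mean by over 5 SD of those controls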;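 also: ratio is mean of duplicate wells from kinetic YFP trace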
ClC-1 inh: ClC-1 chloride channel inhibition, selectivity assay for TMEM16A inhibitor project, cell-based, voltage-dependent ClC-1; shares compounds with ANO1 block; CHO ClC-1-YFP, iodide influx fluorescence quench; iodide control reads 0, buffer control 100; ratio percent, % at 10 µM; 2,300 tested, under 10 active;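 active = duplicate-mean ratio percent above the mean of iodide-only control wells, which defines zero, plus 5 of their SD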;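 also: higher percent means stronger block of ClC-1 iodide influx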
Numbers stand for hits; – = inactive; · = no result shown.

SMILES | CHT inh | ANO1 block | CHT PAM | Kir21 inh | Rce1 inh | ANO1 activ | TMEM16A reconf | TMEM16A Ca cntr | YFP-HEK293 quench | ClC-1 inh
COc1ccc(C(=O)Nc2ccc(S(=O)(=O)N3CCc4ccccc43)cc2)cc1 | – | 100 | – | – | – | – | 34.0% | – | – | –
Nn1c(SC/C=C/c2ccccc2)nnc1-c1ccncc1 | – | – | – | – | – | – | · | · | · | ·
C=CCN1C(=O)c2ccc(C(=O)N(C)CC(=O)Nc3cccc(F)c3)cc2C1=O | – | – | – | – | – | – | · | · | · | ·
CCN(C(=O)COC(=O)c1ccccc1Nc1cccc(C)c1C)C1CCS(=O)(=O)C1 (configuration not stated) | – | 100 | – | – | – | – | – | – | – | –
CC(C)CCNC(=O)COc1ccc2c(c1)C(=O)CC(C)(C)O2 | – | – | – | – | – | – | · | · | · | ·
COc1cccc(CN(C)C(=O)COc2ccc(C(=O)c3ccc(Cl)cc3)cc2)c1OC | – | 100 | – | – | – | – | 26.0% | – | – | –
O=S(=O)(c1ccc(C2CCCCC2)cc1)N1CCCC1 | – | 25 | – | – | – | – | – | – | – | –
CC(Cc1cccs1)NC(=S)Nc1ccc(Cl)cc1 (configuration not stated) | – | 25 | – | -4.2 | – | – | 38% | – | – | –
Nc1nc(Cl)nc2c1ncn2C1OCC(O)C(O)C1O (configuration not stated) | · | · | · | · | · | – | · | · | · | ·
CN(Cc1ccccc1)C(=O)[C@H]1CCC(=O)N1Cc1ccco1 | · | · | · | – | – | – | · | · | · | ·
O=C(NC1CC1)C1=C[C@@H](c2ccc(C(F)(F)F)cc2)C[C@@H](OCc2ccc(CO)cc2)O1 | – | – | – | – | – | – | · | · | · | ·
O=C(NCc1ccccn1)c1ccc(OC2CCN(Cc3ccc(Cl)s3)CC2)cc1 | – | – | – | – | – | – | · | · | · | ·
C=CCn1c(SC(C)C(=O)NCc2ccc3c(c2)OCO3)nc2scc(-c3ccccc3)c2c1=O (configuration not stated) | – | 100 | – | – | – | – | – | – | – | –
CC(NC1CCCC1)c1ccccc1 (configuration not stated) | – | – | – | – | – | – | · | · | · | ·
COc1ccc(Cc2nc3ccc(C(=O)N4CCN(C)C(C)C4)cc3o2)cc1OC (configuration not stated) | – | – | – | – | – | – | · | · | · | ·
COc1cc(-c2nc3ccccn3c2/N=C/c2cccc(F)c2)ccc1O | – | – | – | – | – | – | · | · | · | ·
COc1cc(NC(=O)CSCC(=O)Nc2cccc(C(F)(F)F)c2)c(Cl)cc1Cl | – | 100 | – | – | – | – | – | – | – | –
Cc1ccc(C)c(NC(=O)c2cc(C)nc3ccccc23)c1 | – | – | – | – | – | – | · | · | · | ·
Cc1cccc(COCC(Cc2ccccc2)N2CCN(C(=O)c3cccc(Cl)c3)CCC2=O)c1 (configuration not stated) | – | – | – | – | – | – | · | · | · | ·
